In all, about 340,000 compounds went through this assay and about 470 (0.14%) were called active. Shown is part of a subset that was picked to be rich in actives. A number with no mark means an inactive call.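 Rule for the calls: active = mean activation of 30% or more, with every replicate also reaching 30%; inconclusive = mean activation of 30% or more but some replicate falls short; inactive = the rest.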
Assay: miR-122 suppressors via Renilla sensor increase, primary screen, cell-based, Huh7 psiCHECK-miR122, Renilla luciferase, single point (AID 623901);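 note: 0% = median of neutral control wells and 100% = median of positive control wells; higher luciferase signal means stronger suppression of miR-122 activity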
Settings: 48 h, at 12.5 µM, hits give high values

| Structure (SMILES) | activation |
| --- | --- |
| CCCNC(=O)N(C)C[C@@H]1Oc2ncc(C#Cc3ccccc3F)cc2C(=O)N([C@@H](C)CO)C[C@H]1C | 13.1% |
| C[C@H](CO)N1C[C@H](C)[C@@H](CN(C)Cc2ccncc2)Oc2ncc(C#CC3CC3)cc2C1=O | -22.7% |
| CCCC#Cc1ccc2c(c1)O[C@@H](CN(C)C(=O)c1cccnc1)[C@H](C)CN([C@H](C)CO)S2(=O)=O | -14.9% |
| C[C@@H]1CN([C@@H](C)CO)S(=O)(=O)c2ccc(C#CCC3CCCC3)cc2O[C@H]1CN(C)C(=O)CC1CC1 | -4.63% |
| COc1ccccc1C#Cc1ccc2c(c1)O[C@@H](CN(C)Cc1cncnc1)[C@H](C)CN([C@@H](C)CO)S2(=O)=O | 8.43% |
| CC(C)C#Cc1ccc2c(c1)O[C@@H](CN(C)C(=O)NC(C)C)[C@H](C)CN([C@H](C)CO)S2(=O)=O | -66.1% |
| CCCNc1ncnc2sc(C)c(C)c12 | -122% |
| C[C@H](CO)N1C[C@H](C)[C@H](CN(C)S(=O)(=O)c2cccc(F)c2)Oc2ncc(/C=C/c3ccccc3)cc2C1=O | -2.26% |
| COc1ccc(CN(C)C[C@@H]2Oc3ccc(NS(=O)(=O)c4ccc(OC)cc4)cc3C(=O)N([C@H](C)CO)C[C@H]2C)cc1 | -2.32% |
| O=C(NNC(=O)c1ccccc1O)c1ccccc1O | -530% |
| C[C@@H]1CN([C@H](C)CO)C(=O)c2cc(-c3ccc(F)cc3)cnc2O[C@@H]1CN(C)Cc1ccc(C(=O)O)cc1 | -8.09% |
| O=c1c(-c2ccccc2)coc2c(CN3CCOCC3)c(O)ccc12 | 35.8% (active) |
| CNC[C@@H]1Oc2cc(C#CC3CCCC3)ccc2S(=O)(=O)N([C@@H](C)CO)C[C@@H]1C | 32.4% (active) |
| CC(C)CNS(=O)(=O)c1ccc(OCC(=O)Nc2ccc3c(c2)OCO3)c(Cl)c1 | -303% |
| Cc1ccc(S(=O)(=O)Nc2ccc3ncccc3c2)cc1 | -146% |
| C[C@@H]1CN([C@H](C)CO)C(=O)c2cc(C#Cc3ccccn3)cnc2O[C@H]1CN(C)CC1CCOCC1 | -7.38% |
| COc1ccc(C(C#N)Nc2ccc(C)cc2)cc1 (configuration not stated) | 49.7% (active) |
| CCCN(C)C[C@H]1Oc2ncc(-c3ccccc3OC)cc2C(=O)N([C@H](C)CO)C[C@@H]1C | 6.19% |
| C[C@H]1CN([C@@H](C)CO)C(=O)c2cc(-c3cccc(F)c3)cnc2O[C@@H]1CN(C)Cc1cncnc1 | -0.0525% |
| CNC[C@@H]1Oc2cc(C#CCC3CCCC3)ccc2S(=O)(=O)N([C@H](C)CO)C[C@H]1C | 14.9% |
| COCC(=O)N(C)C[C@@H]1Oc2ncc(C#Cc3ccccc3OC)cc2C(=O)N([C@@H](C)CO)C[C@H]1C | 5.1% |
| CCC(=O)N(C)C[C@H]1Oc2ncc(C#Cc3cccnc3)cc2C(=O)N([C@H](C)CO)C[C@H]1C | 6.77% |
| CCC(=O)N(C)C[C@@H]1Oc2cc(C#Cc3cccnc3)ccc2S(=O)(=O)N([C@H](C)CO)C[C@@H]1C | -5.93% |
| COCCn1c(SCC(=O)c2[nH]c(C)c(C(C)=O)c2C)nc2ccccc2c1=O | -272% |

| Structure (SMILES) | activation |
| --- | --- |
| CCC(=O)Nc1ccc2c(c1)OC[C@H](C)N(Cc1ccccc1F)C[C@H](C)[C@@H](OC)CN(C)C2=O | 3.89% |
| CCC(=O)Nc1ccc2c(c1)OC[C@H](C)N(C(=O)c1ccccc1F)C[C@@H](C)[C@H](OC)CN(C)C2=O | -3.57% |
| COc1ccc(F)cc1S(=O)(=O)Nc1ccc2c(c1)OCO2 | -99.7% |
| CCC(=O)N(C)C[C@@H]1Oc2cc(C#C[C@H](C)O)ccc2S(=O)(=O)N([C@H](C)CO)C[C@@H]1C | 5.93% |
| C[C@H](O)C#Cc1ccc2c(c1)O[C@H](CN(C)Cc1cccnc1)[C@@H](C)CN([C@H](C)CO)S2(=O)=O | -6.12% |
| CC1=C(C)CC(C(=O)NNC(=O)c2ccccc2O)C(C(=O)O)C1 (configuration not stated) | -151% |
| C[C@@H]1CN([C@H](C)CO)C(=O)c2cc(C#CCN(C)C)cnc2O[C@H]1CN(C)C(=O)Cc1ccncc1 | 2.45% |
| CCCN(C)C[C@@H]1Oc2cc(C#CCc3ccccc3)ccc2S(=O)(=O)N([C@H](C)CO)C[C@@H]1C | 7.02% |
| CCC(=O)N(C)C[C@@H]1Oc2cc(C#C[C@H](C)O)ccc2S(=O)(=O)N([C@@H](C)CO)C[C@H]1C | -2.5% |
| COCC(=O)N(C)C[C@@H]1Oc2cc(C#CC3CC3)ccc2S(=O)(=O)N([C@H](C)CO)C[C@H]1C | 3.88% |
| C[C@H]1CN([C@@H](C)CO)C(=O)c2cc(-c3ccccc3F)cnc2O[C@@H]1CN(C)C(=O)C1CCCCC1 | 4.49% |
| CC(C)NC(=O)N(C)C[C@@H]1Oc2ncc(C3=CCCCC3)cc2C(=O)N([C@H](C)CO)C[C@@H]1C | 5.61% |
| C[C@@H]1CN([C@H](C)CO)S(=O)(=O)c2ccc(C#CCN(C)C)cc2O[C@@H]1CN(C)C(=O)CN(C)C | 5.44% |
| C[C@@H]1CN([C@H](C)CO)C(=O)c2cc(-c3ccccc3F)cnc2O[C@H]1CN(C)C(=O)NC1CCCCC1 | -3.04% |
| CCC(=O)Nc1ccc2c(c1)OC[C@H](C)N(C(=O)c1ccncc1)C[C@H](C)[C@H](OC)CN(C)C2=O | -2.72% |
| CO[C@@H]1CN(C)C(=O)c2ccc(NC(=O)C3CCC3)cc2OC[C@H](C)NC[C@H]1C | 1.3% |
| Cc1cc(C(C)(C)C)cc(S(=O)(=O)Nc2ccc(C(=O)O)cc2)c1C | -165% |
| O=C(Nc1cc(S(=O)(=O)Nc2ccc(Cl)cc2)ccc1O)c1ccc(F)cc1F | -118% |
| COCC#Cc1cnc2c(c1)C(=O)N([C@H](C)CO)C[C@H](C)[C@H](CN(C)C(=O)Nc1ccccc1OC)O2 | 0.317% |
| CCCNC(=O)N(C)C[C@@H]1Oc2cc(-c3ccccc3)ccc2S(=O)(=O)N([C@H](C)CO)C[C@H]1C | -13.1% |
| CCC(=O)N1C[C@H](C)[C@H](OC)CN(C)C(=O)c2ccc(NS(C)(=O)=O)cc2OC[C@H]1C | 0.433% |
| Cc1ccc(OCC(=O)Nc2cccc3c2CCCC3)cc1C | -94.9% |
| C[C@H]1CN([C@@H](C)CO)C(=O)c2cc(C#CC3(O)CCCC3)cnc2O[C@@H]1CN(C)C(=O)Cc1ccccc1 | 0.596% |
| COCC#Cc1cnc2c(c1)C(=O)N([C@@H](C)CO)C[C@@H](C)[C@H](CN(C)C(=O)Nc1ccccc1OC)O2 | -17.8% |

| Structure (SMILES) | activation |
| --- | --- |
| COc1ccc(CN2CCOC2=O)cc1OC | 44.5% (active) |
| Cc1ccc(C(=O)Nc2ccccc2-c2ccccc2)cc1S(=O)(=O)Nc1ccccc1 | -94% |
| CSc1ccc(S(=O)(=O)NC2CCCCC2)cc1 | -102% |
| COCC#Cc1ccc2c(c1)O[C@@H](CN(C)C(C)=O)[C@H](C)CN([C@H](C)CO)S2(=O)=O | 5.04% |
| COc1ccccc1-c1cnc2c(c1)C(=O)N([C@H](C)CO)C[C@H](C)[C@H](CN(C)C(=O)CN(C)C)O2 | -1.92% |
| O=C(CC(F)(F)F)N1C[C@H]2[C@@H](c3ccccc31)[C@H](CO)N2C(=O)Cc1cccnc1 | 33.3% (active) |
| CCC(=O)N1C[C@@H](C)[C@@H](OC)CN(C)C(=O)c2ccc(NC(=O)C3CCCCC3)cc2OC[C@@H]1C | 0.432% |
| C[C@@H](O)C#Cc1ccc2c(c1)O[C@@H](CN(C)C)[C@@H](C)CN([C@@H](C)CO)S2(=O)=O | -3.26% |
| O=C(NC(Nc1nc2ccc([N+](=O)[O-])cc2s1)(C(F)(F)F)C(F)(F)F)c1ccccc1 | 45.7% (active) |
| C[C@H](CO)N1C[C@H](C)[C@@H](CN(C)CC2CCOCC2)Oc2ncc(C#Cc3ccc(F)cc3)cc2C1=O | 4.08% |
| COc1cccc(-c2ccc3c(c2)O[C@H](CN(C)C(=O)C2CCOCC2)[C@H](C)CN([C@H](C)CO)S3(=O)=O)c1 | 40.8% (active) |
| COCC#Cc1cnc2c(c1)C(=O)N([C@@H](C)CO)C[C@@H](C)[C@H](CN(C)C(=O)C1CCOCC1)O2 | -0.849% |
| C[C@H](O)C#Cc1ccc2c(c1)O[C@H](CN(C)Cc1cncnc1)[C@H](C)CN([C@@H](C)CO)S2(=O)=O | -0.322% |
| COc1ccc(NS(=O)(=O)c2ccc(NC(=O)C(C)(C(F)(F)F)C(F)(F)F)cc2)nn1 | 35.7% (active) |
| C[C@H](CO)N1C[C@H](C)[C@@H](CN(C)Cc2cncnc2)Oc2cc(-c3ccccc3)ccc2S1(=O)=O | -27.5% |
| COCC#Cc1ccc2c(c1)O[C@H](CN(C)C(=O)C1CCOCC1)[C@@H](C)CN([C@@H](C)CO)S2(=O)=O | -2.66% |
| CC(C)C#Cc1ccc2c(c1)O[C@@H](CN(C)C(=O)CN(C)C)[C@@H](C)CN([C@H](C)CO)S2(=O)=O | 1.71% |
| C[C@@H]1CN([C@H](C)CO)C(=O)c2cccc(NS(=O)(=O)c3cn(C)cn3)c2O[C@H]1CN(C)CC1CC1 | -0.457% |
| COc1ccc(NC(=O)Nc2ccc3c(c2)OC[C@@H](C)NC[C@@H](C)[C@H](OC)CN(C)C3=O)cc1 | 3.26% |
| CN1C[C@@H]2[C@H](c3ccccc31)[C@@H](CO)N2C(=O)Nc1ccccc1 | 41.7% (active) |
| CC(C)C(=O)Nc1ccc2c(c1)C(=O)N(C)[C@@H]1CC[C@@H](CC(=O)NCCc3ccccc3)O[C@H]1CO2 | 56.7% (active) |
| C[C@H](CO)N1C[C@H](C)[C@@H](CN(C)C(=O)C2CCOCC2)Oc2cc(-c3ccc(C(=O)N(C)C)cc3)ccc2S1(=O)=O | -12.2% |
| CCCC(=O)Nc1ccc2c(c1)C(=O)N(C)[C@H]1CC[C@@H](CC(=O)NCc3cccc(F)c3)O[C@H]1CO2 | -120% |

Reference: PubChem BioAssay AID623901 (Broad Institute, 2012)
